Compound in the first test: Cc1ccc(-c2ccc3c(ccc4sc5c(c43)NC[C@@H](C)NC5=O)n2)cn1
As to the kind of experiment: kinase activity remaining relative to vehicle control; higher = less inhibition. To be noted: inhibitor concentration 0.1 µM. As for the experimental part: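 In vitro radiometric kinase profiling of the MK2 inhibitor PF-3644022 at 0.1, 1 and 10 µM against a panel of kinases (MRC International Centre for Kinase Profiling, Dundee). Read-out is % kinase activity remaining relative to the vehicle control, mean of n=2.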
UniProt P51617, sequence (P51617 whole entry, looked up): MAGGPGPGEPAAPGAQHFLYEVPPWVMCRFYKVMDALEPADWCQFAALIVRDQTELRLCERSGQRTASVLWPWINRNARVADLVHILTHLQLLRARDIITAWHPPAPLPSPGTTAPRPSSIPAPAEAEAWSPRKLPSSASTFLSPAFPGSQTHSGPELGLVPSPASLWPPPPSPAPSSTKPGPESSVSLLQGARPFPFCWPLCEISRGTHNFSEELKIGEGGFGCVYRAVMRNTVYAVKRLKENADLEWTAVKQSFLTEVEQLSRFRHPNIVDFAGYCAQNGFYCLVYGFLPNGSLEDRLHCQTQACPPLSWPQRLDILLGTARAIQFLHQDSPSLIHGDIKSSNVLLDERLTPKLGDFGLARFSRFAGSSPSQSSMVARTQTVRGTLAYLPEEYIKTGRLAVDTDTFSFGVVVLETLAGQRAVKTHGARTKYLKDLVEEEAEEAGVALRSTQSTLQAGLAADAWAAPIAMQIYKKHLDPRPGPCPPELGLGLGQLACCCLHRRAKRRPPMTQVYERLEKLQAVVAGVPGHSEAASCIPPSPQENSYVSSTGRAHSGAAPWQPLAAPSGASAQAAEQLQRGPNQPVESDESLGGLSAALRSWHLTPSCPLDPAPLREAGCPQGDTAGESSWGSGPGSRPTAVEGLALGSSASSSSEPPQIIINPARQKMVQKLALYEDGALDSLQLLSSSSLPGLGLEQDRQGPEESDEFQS
UniProt P11309, sequence (P11309 whole entry, looked up): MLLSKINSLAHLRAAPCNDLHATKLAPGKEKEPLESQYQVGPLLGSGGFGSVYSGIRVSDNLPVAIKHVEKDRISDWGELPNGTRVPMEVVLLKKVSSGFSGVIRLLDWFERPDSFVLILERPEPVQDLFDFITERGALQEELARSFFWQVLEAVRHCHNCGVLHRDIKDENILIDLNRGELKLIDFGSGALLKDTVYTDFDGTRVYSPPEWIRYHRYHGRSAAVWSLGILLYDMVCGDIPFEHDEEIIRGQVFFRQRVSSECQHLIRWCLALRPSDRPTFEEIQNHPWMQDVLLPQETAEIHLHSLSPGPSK
UniProt O75385, sequence (O75385 whole entry, looked up): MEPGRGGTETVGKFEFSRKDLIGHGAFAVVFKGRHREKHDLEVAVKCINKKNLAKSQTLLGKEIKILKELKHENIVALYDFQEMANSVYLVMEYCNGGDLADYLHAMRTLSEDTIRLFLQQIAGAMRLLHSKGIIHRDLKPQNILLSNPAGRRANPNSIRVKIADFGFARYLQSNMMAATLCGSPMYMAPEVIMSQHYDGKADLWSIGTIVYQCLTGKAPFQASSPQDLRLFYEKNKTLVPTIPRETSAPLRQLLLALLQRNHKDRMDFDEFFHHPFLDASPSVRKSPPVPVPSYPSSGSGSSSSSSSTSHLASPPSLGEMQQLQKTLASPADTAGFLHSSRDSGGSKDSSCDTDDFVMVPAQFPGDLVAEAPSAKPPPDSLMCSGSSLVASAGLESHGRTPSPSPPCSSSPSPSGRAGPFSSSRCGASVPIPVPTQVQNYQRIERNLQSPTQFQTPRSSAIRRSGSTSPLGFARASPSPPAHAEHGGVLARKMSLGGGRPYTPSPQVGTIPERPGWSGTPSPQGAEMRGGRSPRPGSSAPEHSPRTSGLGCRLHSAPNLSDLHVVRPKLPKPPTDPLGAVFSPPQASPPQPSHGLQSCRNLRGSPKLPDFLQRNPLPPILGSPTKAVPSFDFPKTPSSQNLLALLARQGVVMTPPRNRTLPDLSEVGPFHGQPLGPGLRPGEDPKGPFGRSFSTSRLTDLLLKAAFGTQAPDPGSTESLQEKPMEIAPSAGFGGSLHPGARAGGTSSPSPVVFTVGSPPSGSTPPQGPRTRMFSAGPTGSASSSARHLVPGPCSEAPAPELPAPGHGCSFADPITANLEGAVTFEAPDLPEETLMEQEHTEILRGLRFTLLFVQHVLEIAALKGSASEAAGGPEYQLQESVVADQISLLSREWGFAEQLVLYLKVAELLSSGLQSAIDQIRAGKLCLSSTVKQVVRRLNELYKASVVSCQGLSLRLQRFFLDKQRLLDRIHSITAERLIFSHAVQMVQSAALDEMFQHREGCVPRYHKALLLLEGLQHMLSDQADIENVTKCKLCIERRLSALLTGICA
UniProt Q8TDC3, sequence (Q8TDC3 whole entry, looked up): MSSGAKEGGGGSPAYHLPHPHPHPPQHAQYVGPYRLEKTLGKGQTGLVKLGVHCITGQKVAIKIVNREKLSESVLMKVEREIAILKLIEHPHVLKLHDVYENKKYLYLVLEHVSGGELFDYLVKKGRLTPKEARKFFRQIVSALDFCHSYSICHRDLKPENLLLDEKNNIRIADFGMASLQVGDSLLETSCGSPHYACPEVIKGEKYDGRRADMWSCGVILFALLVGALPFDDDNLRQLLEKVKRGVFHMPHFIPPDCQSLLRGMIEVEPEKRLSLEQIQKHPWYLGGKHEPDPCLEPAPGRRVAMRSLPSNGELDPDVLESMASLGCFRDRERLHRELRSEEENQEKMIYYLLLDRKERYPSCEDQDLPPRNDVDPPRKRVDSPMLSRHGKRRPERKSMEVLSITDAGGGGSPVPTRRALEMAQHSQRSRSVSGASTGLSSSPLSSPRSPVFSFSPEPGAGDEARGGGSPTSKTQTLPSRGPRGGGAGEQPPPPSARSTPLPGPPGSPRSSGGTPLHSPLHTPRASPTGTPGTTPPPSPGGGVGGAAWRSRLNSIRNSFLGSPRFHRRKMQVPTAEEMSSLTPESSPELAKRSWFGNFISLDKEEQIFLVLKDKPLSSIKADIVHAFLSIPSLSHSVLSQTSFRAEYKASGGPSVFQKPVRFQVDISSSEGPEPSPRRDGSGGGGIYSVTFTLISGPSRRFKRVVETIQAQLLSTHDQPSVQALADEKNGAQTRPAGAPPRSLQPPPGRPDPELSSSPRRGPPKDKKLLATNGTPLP
UniProt Q9BYT3, sequence (Q9BYT3 whole entry, looked up): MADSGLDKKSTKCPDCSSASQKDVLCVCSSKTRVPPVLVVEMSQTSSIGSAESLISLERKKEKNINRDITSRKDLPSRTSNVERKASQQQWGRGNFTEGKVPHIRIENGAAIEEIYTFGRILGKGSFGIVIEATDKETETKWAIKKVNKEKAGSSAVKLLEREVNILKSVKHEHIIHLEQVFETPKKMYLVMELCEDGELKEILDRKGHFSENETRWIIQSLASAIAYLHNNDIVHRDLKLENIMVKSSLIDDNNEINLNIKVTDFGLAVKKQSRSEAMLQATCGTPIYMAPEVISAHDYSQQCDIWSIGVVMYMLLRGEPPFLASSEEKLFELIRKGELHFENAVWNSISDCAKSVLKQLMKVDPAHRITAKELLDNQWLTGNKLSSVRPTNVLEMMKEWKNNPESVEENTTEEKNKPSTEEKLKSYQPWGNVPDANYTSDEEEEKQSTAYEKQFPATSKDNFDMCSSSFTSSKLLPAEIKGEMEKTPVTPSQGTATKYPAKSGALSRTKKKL
UniProt Q9Y4K4, sequence (Q9Y4K4 whole entry, looked up): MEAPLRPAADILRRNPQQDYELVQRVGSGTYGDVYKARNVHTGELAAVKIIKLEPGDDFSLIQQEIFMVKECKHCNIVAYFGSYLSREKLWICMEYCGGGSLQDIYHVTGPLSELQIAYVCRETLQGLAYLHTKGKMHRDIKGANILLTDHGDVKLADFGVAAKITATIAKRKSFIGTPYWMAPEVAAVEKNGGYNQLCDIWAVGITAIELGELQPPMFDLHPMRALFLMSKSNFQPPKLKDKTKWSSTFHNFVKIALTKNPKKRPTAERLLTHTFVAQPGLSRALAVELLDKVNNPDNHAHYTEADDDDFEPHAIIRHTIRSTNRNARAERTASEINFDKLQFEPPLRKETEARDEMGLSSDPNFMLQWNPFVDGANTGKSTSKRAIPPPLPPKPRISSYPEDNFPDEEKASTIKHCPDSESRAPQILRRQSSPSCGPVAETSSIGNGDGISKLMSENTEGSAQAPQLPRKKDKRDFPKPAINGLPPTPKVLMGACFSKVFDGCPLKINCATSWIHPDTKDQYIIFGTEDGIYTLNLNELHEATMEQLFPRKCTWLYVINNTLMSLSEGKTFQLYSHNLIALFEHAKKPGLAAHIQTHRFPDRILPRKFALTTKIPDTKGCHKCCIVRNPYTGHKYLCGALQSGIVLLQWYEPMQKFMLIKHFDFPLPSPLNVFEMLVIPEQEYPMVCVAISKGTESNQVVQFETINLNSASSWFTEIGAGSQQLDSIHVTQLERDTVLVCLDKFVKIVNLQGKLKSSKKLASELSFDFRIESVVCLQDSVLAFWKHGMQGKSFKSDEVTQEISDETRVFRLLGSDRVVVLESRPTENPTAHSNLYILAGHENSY
UniProt P52564, sequence (P52564 whole entry, looked up): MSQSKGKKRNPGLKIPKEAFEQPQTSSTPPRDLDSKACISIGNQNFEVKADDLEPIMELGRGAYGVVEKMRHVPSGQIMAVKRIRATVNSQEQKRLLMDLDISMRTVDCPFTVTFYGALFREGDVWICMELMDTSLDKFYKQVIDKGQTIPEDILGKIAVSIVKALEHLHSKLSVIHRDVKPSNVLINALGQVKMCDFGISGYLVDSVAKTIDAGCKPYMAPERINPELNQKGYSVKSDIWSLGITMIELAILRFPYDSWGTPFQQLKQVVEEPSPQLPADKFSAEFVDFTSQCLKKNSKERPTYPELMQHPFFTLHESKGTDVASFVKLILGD
UniProt Q8IW41, sequence (Q8IW41 whole entry, looked up): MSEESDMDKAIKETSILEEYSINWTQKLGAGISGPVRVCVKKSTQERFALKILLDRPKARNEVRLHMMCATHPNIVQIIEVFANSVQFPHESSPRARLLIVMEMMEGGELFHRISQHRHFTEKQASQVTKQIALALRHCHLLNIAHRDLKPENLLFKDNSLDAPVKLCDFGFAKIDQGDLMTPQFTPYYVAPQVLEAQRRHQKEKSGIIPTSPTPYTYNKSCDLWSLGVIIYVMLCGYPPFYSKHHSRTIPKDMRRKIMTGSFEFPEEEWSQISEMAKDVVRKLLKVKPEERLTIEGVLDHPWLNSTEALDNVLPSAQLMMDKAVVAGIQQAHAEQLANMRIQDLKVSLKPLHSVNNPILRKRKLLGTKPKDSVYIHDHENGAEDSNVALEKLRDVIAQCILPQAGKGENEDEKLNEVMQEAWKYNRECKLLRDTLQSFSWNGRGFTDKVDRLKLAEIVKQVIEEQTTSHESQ
On to CK1 gamma 2, for which the kinase activity remaining stood at 123%.

EPH-B3: the kinase activity remaining turned out to be 98%.

Take MLK3 (UniProt Q16584): the kinase activity remaining came to 114%.

For PIM1 (UniProt P11309), the kinase activity remaining worked out at 93%.

Take MKK2 (UniProt P36507): the kinase activity remaining came out at 113%.

In the case of MELK (UniProt Q14680), the kinase activity remaining was determined as 123%.

For CSK (UniProt P41240), the kinase activity remaining is 117%.

For BRSK1 (UniProt Q8TDC3), the kinase activity remaining amounted to 86%.

For the target SYK (UniProt P43405), the kinase activity remaining is 94%.

For ULK1 (UniProt O75385), the kinase activity remaining came to 115%.

On to CDK2-Cyclin A (UniProt P24941), for which the kinase activity remaining was determined as 111%.

For the target PRAK (UniProt Q8IW41), the kinase activity remaining amounted to 126%.

In the case of TLK1 (UniProt Q9UKI8), the kinase activity remaining was 113%.

With STK33 (UniProt Q9BYT3), the kinase activity remaining worked out at 105%.

With MKK6 (UniProt P52564), the kinase activity remaining is 95%.

Consider OSR1 (UniProt Q8TAX0), for which the kinase activity remaining amounted to 113%.

With AMPK, the kinase activity remaining was determined as 93%.

Turning to JNK1 (UniProt P45983), the kinase activity remaining amounted to 96%.

With IGF-1R, the kinase activity remaining is 101%.

Take DDR2 (UniProt Q16832): the kinase activity remaining stood at 105%.

As to MAP4K5 (UniProt Q9Y4K4), the kinase activity remaining worked out at 111%.

As for EF2K, the kinase activity remaining is 106%.

On to ERK1 (UniProt P27361), for which the kinase activity remaining is 111%.

RSK1 (UniProt Q15418): the kinase activity remaining stood at 106%.

On to p38 delta MAPK, for which the kinase activity remaining was 108%.

As for IRAK1 (UniProt P51617), the kinase activity remaining was 104%.

As for DAPK1 (UniProt P53355), the kinase activity remaining is 103%.

Turning to MARK3 (UniProt P27448), the kinase activity remaining was 113%.

As for CAMKK beta, the kinase activity remaining was determined as 107%.

With HIPK1 (UniProt Q86Z02), the kinase activity remaining came out at 111%.

On to AMPK (hum), for which the kinase activity remaining worked out at 68%.

In the case of p38 gamma MAPK, the kinase activity remaining was 108%.

On to MAPKAP-K3, for which the kinase activity remaining was 114%.

The same test, now with this note: inhibitor concentration 1 µM.
On to CK1 gamma 2, for which the kinase activity remaining was determined as 112%.

Consider EPH-B3, for which the kinase activity remaining turned out to be 88%.

As to MLK3 (UniProt Q16584), the kinase activity remaining stood at 102%.

In the case of PIM1 (UniProt P11309), the kinase activity remaining was 58%.

As to MKK2 (UniProt P36507), the kinase activity remaining turned out to be 108%.

Regarding MELK (UniProt Q14680), the kinase activity remaining is 102%.

CSK (UniProt P41240): the kinase activity remaining is 111%.

For BRSK1 (UniProt Q8TDC3), the kinase activity remaining turned out to be 55%.

On to SYK (UniProt P43405), for which the kinase activity remaining is 98%.

Regarding ULK1 (UniProt O75385), the kinase activity remaining was found to be 89%.

Take CDK2-Cyclin A (UniProt P24941): the kinase activity remaining came out at 93%.

In the case of PRAK (UniProt Q8IW41), the kinase activity remaining turned out to be 67%.

As to TLK1 (UniProt Q9UKI8), the kinase activity remaining turned out to be 107%.

With STK33 (UniProt Q9BYT3), the kinase activity remaining is 83%.

On to MKK6 (UniProt P52564), for which the kinase activity remaining stood at 98%.

With OSR1 (UniProt Q8TAX0), the kinase activity remaining was 112%.

For the target AMPK, the kinase activity remaining was found to be 38%.

On to JNK1 (UniProt P45983), for which the kinase activity remaining turned out to be 93%.

As for IGF-1R, the kinase activity remaining stood at 108%.

For DDR2 (UniProt Q16832), the kinase activity remaining came out at 101%.

As to MAP4K5 (UniProt Q9Y4K4), the kinase activity remaining was determined as 108%.

On to EF2K, for which the kinase activity remaining came out at 97%.

For the target ERK1 (UniProt P27361), the kinase activity remaining came out at 108%.

Consider RSK1 (UniProt Q15418), for which the kinase activity remaining was 100%.

Take p38 delta MAPK: the kinase activity remaining worked out at 103%.

IRAK1 (UniProt P51617): the kinase activity remaining amounted to 77%.

For DAPK1 (UniProt P53355), the kinase activity remaining was 62%.

As for MARK3 (UniProt P27448), the kinase activity remaining was determined as 115%.

In the case of CAMKK beta, the kinase activity remaining is 87%.

For HIPK1 (UniProt Q86Z02), the kinase activity remaining was 104%.

As for AMPK (hum), the kinase activity remaining is 21%.

As to p38 gamma MAPK, the kinase activity remaining worked out at 115%.

As for MAPKAP-K3, the kinase activity remaining came to 62%.

The test is the same for the next values; noted with them: inhibitor concentration 10 µM.
With CK1 gamma 2, the kinase activity remaining was determined as 102%.

As to EPH-B3, the kinase activity remaining amounted to 85%.

MLK3 (UniProt Q16584): the kinase activity remaining was found to be 73%.

PIM1 (UniProt P11309): the kinase activity remaining worked out at 17%.

With MKK2 (UniProt P36507), the kinase activity remaining was 79%.

On to MELK (UniProt Q14680), for which the kinase activity remaining came out at 77%.

As for CSK (UniProt P41240), the kinase activity remaining turned out to be 106%.

For BRSK1 (UniProt Q8TDC3), the kinase activity remaining amounted to 29%.

In the case of SYK (UniProt P43405), the kinase activity remaining was found to be 82%.

On to ULK1 (UniProt O75385), for which the kinase activity remaining amounted to 75%.

On to CDK2-Cyclin A (UniProt P24941), for which the kinase activity remaining amounted to 57%.

Turning to PRAK (UniProt Q8IW41), the kinase activity remaining amounted to 24%.

Regarding TLK1 (UniProt Q9UKI8), the kinase activity remaining is 100%.

In the case of STK33 (UniProt Q9BYT3), the kinase activity remaining came to 38%.

As for MKK6 (UniProt P52564), the kinase activity remaining was found to be 91%.

As to OSR1 (UniProt Q8TAX0), the kinase activity remaining amounted to 118%.

As for AMPK, the kinase activity remaining worked out at 9%.

For the target JNK1 (UniProt P45983), the kinase activity remaining amounted to 92%.

Regarding IGF-1R, the kinase activity remaining was found to be 114%.

Take DDR2 (UniProt Q16832): the kinase activity remaining worked out at 91%.

Turning to MAP4K5 (UniProt Q9Y4K4), the kinase activity remaining turned out to be 61%.

EF2K: the kinase activity remaining was found to be 85%.

With ERK1 (UniProt P27361), the kinase activity remaining stood at 112%.

Consider RSK1 (UniProt Q15418), for which the kinase activity remaining came out at 76%.

On to p38 delta MAPK, for which the kinase activity remaining is 94%.

With IRAK1 (UniProt P51617), the kinase activity remaining came out at 27%.

Consider DAPK1 (UniProt P53355), for which the kinase activity remaining is 15%.

Turning to MARK3 (UniProt P27448), the kinase activity remaining was determined as 110%.

As for CAMKK beta, the kinase activity remaining stood at 28%.

As for HIPK1 (UniProt Q86Z02), the kinase activity remaining was determined as 130%.

As to AMPK (hum), the kinase activity remaining stood at 6%.

p38 gamma MAPK: the kinase activity remaining was 97%.

Take MAPKAP-K3: the kinase activity remaining amounted to 30%.
